# Bioassay records (PubChem BioAssay)
# HIV RNase H inh = HIV-1 RT RNase H inhibitors, primary screen, biochemical, fluorescence; AID 565, 2006; 65,000 tested, 1.9% active; inhibition, % at 10 µM; RT-RNase H RNA/DNA duplex cleavage; in the data active = inhibition above about 50%
# Hits are given with their value; i = inactive. The entries come from a sample that favours hits as a whole.
SMILES,HIV RNase H inh
COc1cc(-c2nn3c(-c4ccccc4)nnc3s2)cc(OC)c1OC,i
CC(=O)N1CCN(CCN=CC2=C(O)CC(c3ccc(Cl)cc3)CC2=O)CC1 (centres undefined),i
COc1ccc(C2/C(=C(/O)c3ccccc3)C(=O)C(=O)N2CC(C)O)c(OC)c1 (centres undefined),i
CC(C)c1cc(C(F)(F)F)n2nc(C(=O)Nc3ccc4c(c3)OCO4)cc2n1,i
CCC(Sc1nc(C)cc(C)n1)C(=O)O (centres undefined),i
CC1(C)Cc2c(sc3nn[nH]c(=O)c23)CO1,i
N#Cc1c(N)nc2c(c1-c1ccco1)CCCCC2,i
CCOc1c(Br)ccc2c1sc1nc[nH]c(=O)c12,i
O=C(Cn1c(C(=O)N2CCN(C3CCCC3)CC2)cc2sccc21)c1ccccc1,i
CC(C)c1ccc2oc(-c3ccc(N)cc3)nc2c1,i
c1csc(-c2nn3c(-c4ccncc4)nnc3s2)c1,i
O=C(NCC(=O)N(CC1CCCO1)C(C(=O)NC1CCCC1)c1ccc(F)cc1)c1ccco1 (centres undefined),i
Cc1ccc(S(=O)(=O)CCc2nc3ccccc3n2CCC#N)cc1,i
O=C(Nc1nc2ccccc2n1Cc1ccccc1)c1ccco1,i
O=C(c1ccc(=O)oc1)N1CCOCC1,i
CCOC(=O)c1c(NC(=O)OC)sc(C(=O)N(C)C)c1C,52
CC1=CS/C(=C(/C#N)C(=O)N2CCCCC2)N1c1ccccc1,i
O=C(Nc1ccc2oc(-c3ccccc3Cl)nc2c1)c1ncn[nH]1,i
CCC(Sc1nc2cc3c(cc2c(=O)n1Cc1ccco1)OCO3)C(=O)Nc1cccc(OC)c1 (centres undefined),60
Cc1nc(-c2c(-c3ccc(O)cc3O)noc2C(F)(F)F)cs1,i
COCCn1c(COC)nc2ccccc21,i
CCSc1nnc(NC(=O)c2ccccc2)s1,i
CC1=C(C(N)=O)C(c2ccccn2)n2nc(SCc3ccccc3Cl)nc2N1 (centres undefined),i
CC(C)Oc1ccc(/C(O)=C2/C(=O)C(=O)N(CCCN3CCOCC3)C2c2ccncc2)cc1 (centres undefined),i
COc1ccc(N2C(=O)CC(N3CCN(c4nc5ccccc5s4)CC3)C2=O)cc1 (centres undefined),i
SMILES,HIV RNase H inh
CS(=O)(=O)N(CCc1ccccc1)CC(=O)NCC1CCCO1 (centres undefined),i
O=C(COc1ccc(-n2cnnn2)cc1)NC(=O)NCc1ccccc1,i
CC(=O)N1CCN(CCN=CC2=C(O)CC(c3ccco3)CC2=O)CC1 (centres undefined),i
c1cncc(-c2nnc3sc(C4CCCCC4)nn23)c1,i
Cc1c(Cl)cccc1NC(=O)NC1CCCCC1,i
C=CCN=C(NC#N)SCC(=O)c1cccc(OC)c1,i
CCNC(=O)C1CC(=O)N(CC)C(=Nc2cc(Cl)c(O)c(Cl)c2)S1 (centres undefined),i
CCOCC(=O)Nc1nc2ccc(OCC)cc2s1,i
CC(C)[C@@]1(NC(=O)[C@@H]2C=C3c4cccc5[nH]cc(c45)C[C@H]3N(C)C2)O[C@@]2(O)[C@@H]3CCCN3C(=O)[C@H](Cc3ccccc3)N2C1=O,54.7
CN1C(=O)Cc2cc(S(=O)(=O)N3CCOCC3)ccc21,i
CCn1c(O)c(C=Nc2ccccc2)oc1=S,54
CCCn1c(NC(=O)c2ccc(Cl)c(S(=O)(=O)N3CCCC3)c2)nc2ccccc21,i
Cc1ccc(OC(=O)c2cccc(C(=O)Oc3ccc(C)cn3)n2)nc1,i
N#CC1=C2SCN(Cc3ccco3)CN2C(=O)CC1c1c(F)cccc1Cl (centres undefined),i
O=C(CCCCCn1c(=S)[nH]c2cc3c(cc2c1=O)OCO3)N1CCN(C(=O)c2ccco2)CC1,i
CCSc1nnc(NC(=O)CSc2nnc(-c3c[nH]c4ccccc34)n2C)s1,i
CCn1c(=O)cc(SCC(=O)NCCN2CCN(Cc3ccccc3)CC2)c2ccccc21,i
Cc1c(Cl)cccc1NC(=O)CSc1nnc(CCNC(=O)OC(C)(C)C)o1,i
CCOC(=O)c1ccccc1NC(=O)CN(c1ccccc1)S(=O)(=O)N(C)C,i
C=CCOc1c(CNc2nccs2)cccc1OCC,i
Cc1noc(NS(=O)(=O)c2ccc(NC(=O)CSc3nc4c(cc3C#N)CCCC4)cc2)c1C,i
COc1ccc(C(=O)NCCc2c[nH]c3ccccc23)cc1S(=O)(=O)N1CCOCC1,i
NS(=O)(=O)c1ccc(N=Cc2c(O)n(C3CCCCC3)c(=O)n(C3CCCCC3)c2=O)cc1,52
Cc1ccc(N2C(=O)c3sc4nnc(C)c(=O)n4c3C2=O)cc1,i
O=C(NCc1ccco1)c1sc(=S)n2c1[nH]c(=O)c1ccccc12,58
SMILES,HIV RNase H inh
N#Cc1ccc(COC(=O)c2ccc3c(=O)[nH]c(CN4CCOCC4)nc3c2)cc1,i
N#Cc1c(N)oc(-c2ccco2)c1-c1ccco1,i
CCOC(=O)CSc1cc(C)nc(NC(C)=O)n1,i
O=C1CC(N2CCN(C/C=C/c3ccccc3)CC2)C(=O)N1Cc1cccs1 (centres undefined),i
Cc1cccc(NC(=O)C2c3ccccc3C(=O)N3CCc4ccccc4C23)n1 (centres undefined),i
CC(=O)c1ccc(OC(C)C)c(CN2CCCCC2)c1,i
COc1ccc(Cl)cc1-n1c(N)c(C(N)=O)sc1=S,75
CCOc1cccc(-c2nnc3sc(C4CCCCC4)nn23)c1,59
Cn1c(=O)[nH]c(=O)c2c1nc(Br)n2CC(O)c1ccccc1 (centres undefined),i
COc1ccc(C2CNC(=O)C2)cc1OC1CCCC1 (centres undefined),i
Cc1ccsc1C1NC(=O)c2c(sc3c2CCCC3)N1 (centres undefined),58
CCn1c(CCNC(=O)c2cccs2)nnc1SCC(=O)c1ccc(OC)cc1,57
O=C(Nc1ccccc1NC(=O)NC1CCCCC1)NC1CCCCC1,69.1
Cc1ccc2oc(C(=O)Nc3c(C)n(C)n(-c4ccccc4)c3=O)c(C)c2c1,i
CCNC(=O)c1c(N)sc2c1CCCCC2,57
CCOc1ccc2nc(NS(=O)(=O)c3ccc4c(c3)n(C)c(=O)n4C)sc2c1,i
COc1cc(C2C(C#N)=C(N)Oc3cc(N(C)C)ccc32)cc2c1OCO2 (centres undefined),i
Cc1nn(-c2ccccc2)c2sc(C(=O)OC3CCOC3=O)cc12 (centres undefined),i
Cc1ccc(-c2nc3cccnc3o2)cc1NC(=O)COc1ccc(Cl)cc1C,53
Nn1c(SC/C=C/c2ccccc2)nnc1-c1ccncc1,52
COc1cc(C2c3c(oc4ccccc4c3=O)C(=O)N2Cc2ccncc2)ccc1O (centres undefined),i
CCC(Oc1ccccc1)C(=O)Nc1ccc(-c2nnc(-c3ccco3)o2)cc1 (centres undefined),i
CC1(C)Cc2c(C#N)c(N3CCN(C(=O)c4ccccc4)CC3)nc(-c3ccco3)c2CS1,56
N#CC1(c2nc3ccccc3[nH]2)CC1c1ccc2c(c1)OCO2 (centres undefined),i
